According to PubChem BioAssay AID720519 (National Center for Advancing Translational Sciences (NCATS), 2013):
Inconclusive results are not listed. Values without a mark were called inactive. The call rests on the fitted dose curve; in most records, active means well fitted activation curve with a large enough effect; inconclusive means small, poorly fitted or top-dose-only effect; inactive means flat fitted curve, though single readings scatter.

Assay: qHTS for Inhibitors of Cell Surface uPA Generation: Confirmatory Assay for Cherry-picked Compounds; further: 0% is about no effect
Settings: cell surface uPA activity generation, qHTS confirmation; series mostly up to 115 µM; inhibition: at the top concentration
In short: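 RAW 264.7 cells at 4000/well, incubated overnight, then treated with compounds. After 24 h at 37 C, viability was read by ATPlite luminescence. An increase in signal indicates blocked uPA-dependent LF entry.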
In the case of C#CCN1C=C(C(=O)OCC)C(C)NS1(=O)=O (centres undefined), the “inhibition” value is reported as 1.26%. For Cc1cc(OC(C)C(=O)NCc2ccccn2)c2c(C)cc(=O)oc2c1 (centres undefined), the “inhibition” value was 3.43%. In the case of Brc1ccsc1/C=N/Nc1ccccc1, the “inhibition” value is reported as 3.17%. For COc1ccc(CCNC(=O)Cn2cccc2C(=O)c2ccccc2)c(OC)c1, the “inhibition” value was -2.23%. With CC(=O)NS(=O)(=O)c1ccc(NC(=O)c2cccc(OCc3c(C)noc3C)c2)cc1 the “inhibition” value was -0.123%. In the case of O=C(CNC(=O)c1ccc(Br)o1)NNC(=O)c1ccccc1, the “inhibition” value is reported as -1.22%. In the case of COc1ccc(C(=O)NNC(=O)Cc2ccc(Cl)cc2)cc1, the “inhibition” value is reported as 1.7%. In the case of O=S(=O)(c1ccc2nc(N3CCN(c4ccccc4)CC3)ccc2c1)N1CCCCC1, the “inhibition” value is reported as 1.42%. In the case of O=C(NCCc1ccccc1)C1CCC(=O)N(Cc2cccc(C(F)(F)F)c2)C1 (centres undefined), the “inhibition” value is reported as -2.36%. For COCCNC(=S)N(CCc1c(C)[nH]c2ccccc12)Cc1ccco1, the “inhibition” value was -2.32%. With Cc1cc(-c2ccccc2)nc(N/N=C/c2ccc(N(C)C)cc2)n1 the “inhibition” value was -2.59%. For Cc1cccc(CCNC(=O)Cc2ccc(NC3=NC4CS(=O)(=O)CC4S3)cc2)c1 (centres undefined), the “inhibition” value was 5.41%. In the case of COc1ccc(C(=O)N2CCN(c3ccc(C(C)=O)cc3)CC2)cc1S(=O)(=O)N1CCCC1, the “inhibition” value is reported as -2.44%. In the case of COc1cccc(C(=O)NCc2ccc3[nH]c(C)cc3c2)c1, the “inhibition” value is reported as -1.27%. For O=c1[nH]c2ccccc2cc1CN(CC1CCCO1)S(=O)(=O)c1ccccc1 (centres undefined), the “inhibition” value was -0.407%. With Cc1cccc(-c2nc(CS(=O)CC(=O)NCc3cccs3)c(C)o2)c1 (centres undefined) the “inhibition” value was -3.26%. With COc1cc(CCC(=O)OCC(=O)NCc2ccccc2)cc(OC)c1OC the “inhibition” value was 0.19%. With O=C(c1cc([N+](=O)[O-])cc([N+](=O)[O-])c1)N(c1ccccn1)c1ccccn1 the “inhibition” value was -1.86%. With CCc1nc(SCC(N)=O)c2c(=O)n(C)c(=O)n(C)c2n1 the “inhibition” value was -0.0006%. In the case of CCC(COC)NC(=O)CCc1nnc(Cc2c[nH]c3ccccc23)o1 (centres undefined), the “inhibition” value is reported as -1.15%. For O=C(c1ccco1)N1CCN(c2ncccn2)CC1, the “inhibition” value was -1.83%. In the case of CN(CCO)c1ccc(C(C(=O)c2ccccc2)c2ccc(N(C)CCO)cc2)cc1, the “inhibition” value is reported as -2.56%. With CC(=O)NCCc1cnc[nH]1 the “inhibition” value was -2.18%. In the case of CC1C2=C(CC(C)(C)CC2=O)NC2=C1C(=O)CC(C)(C)C2, the “inhibition” value is reported as -0.241%. With COc1ccccc1NC(=O)Cn1ncc2c1-c1ccccc1OC2 the “inhibition” value was -1.12%. With O=C(CSc1nnnn1-c1cccc(F)c1)Nc1nc2ccccc2s1 the “inhibition” value was 0.878%. In the case of CCN(CC)c1c([N+](=O)[O-])c(=O)sc2ccccc12, the “inhibition” value is reported as -1.46%. With O=C(O)CC1(CC(=O)NCc2ccc(Cl)cc2)CCCCC1 the “inhibition” value was -1.48%. With O=C(CSc1nncs1)NC(=O)NCc1ccco1 the “inhibition” value was -3.16%. For Cc1cc(=O)[nH]c(=S)[nH]1, the “inhibition” value was -1.76%. In the case of COc1cc(F)ccc1S(=O)(=O)n1c(C)nc2ccccc21, the “inhibition” value is reported as 5.83%. With Cc1cc(C)n(C(=O)c2cccc([N+](=O)[O-])c2)n1 the “inhibition” value was -3.17%. For N/C(=N/OC(=O)c1ccccc1F)c1nonc1N, the “inhibition” value was -2.61%. In the case of O=C(c1ccc(NC(=S)NCc2ccc(Cl)cc2)cc1)N1CCCCC1, the “inhibition” value is reported as -2.24%. For C/C(=N\NC(=O)c1cccc([N+](=O)[O-])c1)c1cccnc1, the “inhibition” value was -1.45%. With CC(=O)c1ccc(NC(=O)Nc2ccc(Br)cc2C)cc1 the “inhibition” value was 1.84%. For Cc1ccccc1C(=O)NCC(=O)Nc1ccc(C)c(S(=O)(=O)N2CCCCCC2)c1, the “inhibition” value was -3.15%. With CC(OC(=O)c1cccc(-n2cnnn2)c1)C(=O)Nc1ccc(F)c(F)c1F (centres undefined) the “inhibition” value was -3.23%. For Cc1cc(SCc2ccc(Cl)cc2)nc(=O)[nH]1, the “inhibition” value was -3%.
